Source: the supplement of paper PMC12067093, “Discovery and optimisation of a covalent ligand for TRIM25 and its application to targeted protein ubiquitination” (Chemical Science, 2025)
The full data set covers some 21,000 targets. This sample favours those with the largest changes.

Compound: CC1Cc2ccccc2N1C(=O)C1CCCN(C1)C(=O)CCl (mixture of isomers) [TRIM25 ligand 11 (diastereomer mixture)]
Assay: probe-labelled cysteine peptide fold change vs DMSO (competition) (log2 fold change); higher = less target engagement (more negative = stronger competition)
Details: 10 µM; THP-1; incubation time: 4 h
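Note: competitive chemoproteomic profiling in live THP-1 cells with an iodoacetamide desthiobiotin (IA-DTB) probe, comparing probe-labelled peptide intensities in compound-treated cells against DMSO-treated controls.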

UniProt O60711, sequence (O60711 whole entry, looked up): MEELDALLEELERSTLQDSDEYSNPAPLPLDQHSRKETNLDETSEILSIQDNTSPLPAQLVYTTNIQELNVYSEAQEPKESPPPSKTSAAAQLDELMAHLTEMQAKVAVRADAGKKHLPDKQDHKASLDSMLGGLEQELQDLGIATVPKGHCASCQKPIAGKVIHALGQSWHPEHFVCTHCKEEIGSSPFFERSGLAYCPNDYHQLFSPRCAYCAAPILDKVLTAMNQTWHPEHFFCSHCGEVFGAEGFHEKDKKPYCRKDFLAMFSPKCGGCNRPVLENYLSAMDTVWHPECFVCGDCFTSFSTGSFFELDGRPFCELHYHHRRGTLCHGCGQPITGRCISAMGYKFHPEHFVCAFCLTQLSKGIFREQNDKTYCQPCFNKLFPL
UniProt Q9NSE4, sequence (Q9NSE4 whole entry, looked up): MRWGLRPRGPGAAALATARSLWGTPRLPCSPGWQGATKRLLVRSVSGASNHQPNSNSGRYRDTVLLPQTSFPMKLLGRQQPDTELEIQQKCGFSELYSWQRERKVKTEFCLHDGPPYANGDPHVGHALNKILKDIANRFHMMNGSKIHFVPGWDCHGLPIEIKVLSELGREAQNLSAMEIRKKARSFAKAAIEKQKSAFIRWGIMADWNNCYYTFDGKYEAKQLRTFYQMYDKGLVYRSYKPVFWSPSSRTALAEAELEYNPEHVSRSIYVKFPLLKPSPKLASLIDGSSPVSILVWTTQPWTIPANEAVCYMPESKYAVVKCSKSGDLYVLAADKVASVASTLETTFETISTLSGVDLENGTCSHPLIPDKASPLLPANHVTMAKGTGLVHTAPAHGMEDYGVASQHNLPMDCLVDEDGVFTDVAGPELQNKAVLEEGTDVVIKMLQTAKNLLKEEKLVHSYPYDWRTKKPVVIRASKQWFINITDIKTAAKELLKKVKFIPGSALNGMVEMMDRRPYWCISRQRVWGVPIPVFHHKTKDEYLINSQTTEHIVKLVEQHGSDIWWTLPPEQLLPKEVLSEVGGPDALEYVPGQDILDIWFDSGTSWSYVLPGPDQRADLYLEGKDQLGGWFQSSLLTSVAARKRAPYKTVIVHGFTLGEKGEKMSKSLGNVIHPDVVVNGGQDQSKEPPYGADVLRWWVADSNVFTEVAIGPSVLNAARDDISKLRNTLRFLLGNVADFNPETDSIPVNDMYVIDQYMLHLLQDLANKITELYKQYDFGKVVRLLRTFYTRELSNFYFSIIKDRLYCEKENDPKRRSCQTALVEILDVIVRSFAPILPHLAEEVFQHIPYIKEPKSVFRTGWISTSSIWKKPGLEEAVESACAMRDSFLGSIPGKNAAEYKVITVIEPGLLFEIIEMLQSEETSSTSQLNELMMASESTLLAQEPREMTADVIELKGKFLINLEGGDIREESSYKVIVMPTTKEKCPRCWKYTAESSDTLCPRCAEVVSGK
UniProt Q14807, sequence (Q14807 whole entry, looked up): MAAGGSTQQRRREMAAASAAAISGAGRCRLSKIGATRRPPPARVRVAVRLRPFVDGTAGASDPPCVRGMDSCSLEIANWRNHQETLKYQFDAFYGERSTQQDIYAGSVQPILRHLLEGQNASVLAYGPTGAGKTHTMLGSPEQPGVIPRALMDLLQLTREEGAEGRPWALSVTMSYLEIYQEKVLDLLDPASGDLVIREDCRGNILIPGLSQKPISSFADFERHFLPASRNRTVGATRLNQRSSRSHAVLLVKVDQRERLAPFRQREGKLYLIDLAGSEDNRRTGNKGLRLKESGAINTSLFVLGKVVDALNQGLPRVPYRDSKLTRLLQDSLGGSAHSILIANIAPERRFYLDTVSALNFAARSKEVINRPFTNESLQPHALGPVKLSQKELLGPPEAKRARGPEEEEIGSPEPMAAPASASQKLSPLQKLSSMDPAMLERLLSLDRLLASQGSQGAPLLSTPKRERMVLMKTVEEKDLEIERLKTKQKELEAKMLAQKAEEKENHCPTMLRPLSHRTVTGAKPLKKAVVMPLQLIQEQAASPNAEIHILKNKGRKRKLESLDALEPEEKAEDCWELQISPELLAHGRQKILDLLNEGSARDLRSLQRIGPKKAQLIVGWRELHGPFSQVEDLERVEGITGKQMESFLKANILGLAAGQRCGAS
UniProt Q9NS86, sequence (Q9NS86 whole entry, looked up): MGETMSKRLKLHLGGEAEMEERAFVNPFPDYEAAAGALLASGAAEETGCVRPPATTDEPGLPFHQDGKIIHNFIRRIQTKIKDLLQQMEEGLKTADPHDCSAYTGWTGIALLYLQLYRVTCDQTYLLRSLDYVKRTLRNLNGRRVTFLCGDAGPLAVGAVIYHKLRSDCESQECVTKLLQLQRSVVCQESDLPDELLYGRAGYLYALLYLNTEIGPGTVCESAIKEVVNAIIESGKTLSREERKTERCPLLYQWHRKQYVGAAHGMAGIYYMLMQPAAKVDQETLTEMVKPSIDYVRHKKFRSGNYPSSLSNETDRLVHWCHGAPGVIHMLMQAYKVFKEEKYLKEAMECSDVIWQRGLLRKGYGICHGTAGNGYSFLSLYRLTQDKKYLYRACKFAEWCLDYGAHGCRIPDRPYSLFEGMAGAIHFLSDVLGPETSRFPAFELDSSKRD
UniProt O14920, sequence (O14920 whole entry, looked up): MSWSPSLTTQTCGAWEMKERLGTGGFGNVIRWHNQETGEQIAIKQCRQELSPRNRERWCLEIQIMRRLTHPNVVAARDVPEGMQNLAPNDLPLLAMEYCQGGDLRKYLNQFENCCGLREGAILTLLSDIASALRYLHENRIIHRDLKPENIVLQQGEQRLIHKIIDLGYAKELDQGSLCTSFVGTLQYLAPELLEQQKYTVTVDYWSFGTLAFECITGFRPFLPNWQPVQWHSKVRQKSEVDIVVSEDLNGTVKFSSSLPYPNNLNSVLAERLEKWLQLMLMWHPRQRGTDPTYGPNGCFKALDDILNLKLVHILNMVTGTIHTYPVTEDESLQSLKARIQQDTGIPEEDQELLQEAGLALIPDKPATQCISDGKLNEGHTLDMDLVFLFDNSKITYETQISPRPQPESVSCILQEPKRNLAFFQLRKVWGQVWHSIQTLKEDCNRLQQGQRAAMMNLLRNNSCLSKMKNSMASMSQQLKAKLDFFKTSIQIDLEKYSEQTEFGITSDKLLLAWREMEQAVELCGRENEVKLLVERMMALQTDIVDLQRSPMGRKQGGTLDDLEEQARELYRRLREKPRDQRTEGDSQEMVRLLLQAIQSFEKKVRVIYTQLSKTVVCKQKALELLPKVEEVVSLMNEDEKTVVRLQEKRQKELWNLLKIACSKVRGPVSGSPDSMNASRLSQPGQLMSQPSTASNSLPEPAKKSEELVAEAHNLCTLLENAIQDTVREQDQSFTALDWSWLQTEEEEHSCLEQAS
UniProt P26440, sequence (P26440 whole entry, looked up): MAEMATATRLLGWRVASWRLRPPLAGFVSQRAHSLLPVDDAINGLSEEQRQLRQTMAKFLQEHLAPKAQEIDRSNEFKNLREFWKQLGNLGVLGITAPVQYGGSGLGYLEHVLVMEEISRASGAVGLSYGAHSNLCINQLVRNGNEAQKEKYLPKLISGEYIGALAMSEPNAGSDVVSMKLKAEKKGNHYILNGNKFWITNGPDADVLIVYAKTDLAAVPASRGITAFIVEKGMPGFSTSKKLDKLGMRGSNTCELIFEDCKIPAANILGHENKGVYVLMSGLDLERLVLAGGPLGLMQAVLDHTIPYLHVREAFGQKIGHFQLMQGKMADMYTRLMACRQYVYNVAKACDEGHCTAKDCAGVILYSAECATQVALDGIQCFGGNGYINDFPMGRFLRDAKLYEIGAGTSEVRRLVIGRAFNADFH
UniProt Q5JSJ4, sequence (Q5JSJ4 whole entry): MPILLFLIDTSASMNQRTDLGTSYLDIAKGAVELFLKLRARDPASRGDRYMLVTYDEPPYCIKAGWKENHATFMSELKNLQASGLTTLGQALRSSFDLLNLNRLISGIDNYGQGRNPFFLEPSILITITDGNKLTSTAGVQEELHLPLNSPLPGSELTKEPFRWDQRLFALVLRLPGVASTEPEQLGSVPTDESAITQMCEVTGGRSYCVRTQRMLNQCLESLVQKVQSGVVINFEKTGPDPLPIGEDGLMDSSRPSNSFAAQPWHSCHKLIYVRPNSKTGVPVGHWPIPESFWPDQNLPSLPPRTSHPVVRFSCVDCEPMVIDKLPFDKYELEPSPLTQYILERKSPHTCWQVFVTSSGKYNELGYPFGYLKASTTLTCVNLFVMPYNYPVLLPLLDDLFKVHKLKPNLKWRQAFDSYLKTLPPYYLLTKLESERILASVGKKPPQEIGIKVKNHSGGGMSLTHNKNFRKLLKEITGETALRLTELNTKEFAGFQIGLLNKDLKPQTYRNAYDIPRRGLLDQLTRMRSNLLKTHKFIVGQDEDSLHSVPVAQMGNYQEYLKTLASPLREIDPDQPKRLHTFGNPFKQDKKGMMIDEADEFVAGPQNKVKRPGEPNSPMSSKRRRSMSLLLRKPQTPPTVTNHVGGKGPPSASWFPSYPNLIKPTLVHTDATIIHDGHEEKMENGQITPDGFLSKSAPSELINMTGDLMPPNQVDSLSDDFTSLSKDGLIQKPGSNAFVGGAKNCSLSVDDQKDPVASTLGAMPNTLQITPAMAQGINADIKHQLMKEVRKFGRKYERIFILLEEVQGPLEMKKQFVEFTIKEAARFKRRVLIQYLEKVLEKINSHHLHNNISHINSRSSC
UniProt P48059, sequence (P48059 whole entry, looked up): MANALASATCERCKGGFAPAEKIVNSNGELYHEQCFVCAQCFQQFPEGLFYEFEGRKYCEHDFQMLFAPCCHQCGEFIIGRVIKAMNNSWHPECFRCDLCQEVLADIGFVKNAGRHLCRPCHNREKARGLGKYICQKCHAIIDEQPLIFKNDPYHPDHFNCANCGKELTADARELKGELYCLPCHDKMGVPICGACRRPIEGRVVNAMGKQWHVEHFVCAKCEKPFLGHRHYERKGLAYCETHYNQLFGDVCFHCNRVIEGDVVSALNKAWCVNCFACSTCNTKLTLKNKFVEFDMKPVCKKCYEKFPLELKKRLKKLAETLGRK

Target	probe-labelled cysteine peptide fold change
ITGB2_P05107_386_VTYDSFCSNGVTHR (UniProt P05107)	0.0533
LIG3_P49916_499_KCPNGMFSEIKYDGER (UniProt P49916)	0.24
KIAA1958_Q8N8K9_246_PKPQTHAGPSCVGSAK (UniProt Q8N8K9)	-0.0886
IKBKB_O14920_524_EMEQAVELCGR (UniProt O14920)	0.182
KIF22_Q14807_201_VLDLLDPASGDLVIREDCR (UniProt Q14807)	-0.154
KPNA1_P52294_424_YLVELGCIK (UniProt P52294)	0.213
KLHL26_Q53HC5_383_SGEGAVDACYR (UniProt Q53HC5)	0.33
ITGB2_P05107_481_NCECQTQGR (UniProt P05107)	-0.17
ITSN2_Q9NZM3_1429_ENSDRLEWIQAHVQCEGLAEQLIFNSLTNCLGPR (UniProt Q9NZM3)	-0.507
LIMS3_P0CW19-2_121+132_KYCEHDFQMLFAPCCHQCGEFIIGR<|>LIMS1_P48059_59+70_KYCEHDFQMLFAPCCHQCGEFIIGR (UniProt P48059+P0CW19)	-0.18
INPP5F_Q9Y2H2_725_DTLQCIAEMLQITK (UniProt Q9Y2H2)	0.173
INTS6L_Q5JSJ4_745_NCSLSVDDQK (UniProt Q5JSJ4)	0.156
LRRC8C_Q8TDW0_599_MTNLTELELVHCDLER (UniProt Q8TDW0)	0.076
KIF3A_Q9Y496_230_SHAIFTITIECSEK (UniProt Q9Y496)	0.112
LANCL2_Q9NS86_367_GYGICHGTAGNGYSFLSLYR (UniProt Q9NS86)	0.0845
IGF2R_P11717_1783_TSECDFVFEWETPVVCPDEVR (UniProt P11717)	-0.144
IVD_P26440_136_ASGAVGLSYGAHSNLCINQLVR (UniProt P26440)	0.0597
KDM3A_Q9Y4C1_814_PACPASTSPLNWLADLTSGNVNK (UniProt Q9Y4C1)	0.0136
LIMS1_P48059_193+196_MGVPICGACR (UniProt P48059)	-0.089
LPXN_O60711_155_GHCASCQK (UniProt O60711)	0.00581
IARS2_Q9NSE4_819_SCQTALVEILDVIVR (UniProt Q9NSE4)	0.153
LGALS1_P09382_3_ACGLVASNLNLKPGECLR (UniProt P09382)	-0.0986
KNTC1_P50748_911_IIDLIDREQGEDCLLLLK (UniProt P50748)	0.282
IGF2R_P11717_149_TLGTPEFVTATECVHYFEWR (UniProt P11717)	-0.0703
IRF3_Q14653_267_HVLSCLGGGLALWR (UniProt Q14653)	-0.17
LGALS1_P09382_17_ACGLVASNLNLKPGECLR (UniProt P09382)	-0.0469
